Experimental data: PubChem BioAssay (NCATS)
Records with an inconclusive call do not appear. Activity calls are given as the source filed them. Calls come from the whole dose curve; as a rule, active = well fitted cell-killing curve with a large enough effect; inconclusive = small, poorly fitted or top-dose-only effect, or effect the other way; inactive = flat fitted curve, though single readings scatter.

Experiments:
Experiment in all cases: Primary qHTS to identify gynecologic anti-cancer compounds using libraries of approved drugs and bioactive compounds (AID 1345084); note: nearly all actives have a fitted effect of over 55% in size
Conditions in all cases: Gynecologic cancer cell panel viability, ATPlite luminescence, 48 h; series mostly up to 57.5 µM
[1] = tested on: OV90
Method in brief: (§1)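 Five-concentration response, 48 h; readout is ATP-driven luciferase luminescence.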

[2] = tested on: PA-1
Method in brief: as §1

[3] = tested on: Tov-21-G
Method in brief: as §1

[4] = tested on: Tov112D
Method in brief: as §1

Measured: Potency

C[C@H]1[C@@H](O)[C@H](O)C2[C@]3(C)C([C@@H](O)[C@H]4OC(=O)[C@@H]1[C@@]24C)[C@](C)(O)C=C[C@H]3O[C@@H]1O[C@H](CO)[C@@H](O)[C@H](O)[C@H]1O (stereo partly specified)
inactive: [1] | [2] | [3] | [4]

CCOc1ccc(-c2cc(NC(=O)c3c(F)cccc3F)c(C(=O)O)s2)cc1
inactive: [1] | [2] | [3] | [4]

CCCC(C(=O)O)c1c(C)nc2ccc(Cl)cc2c1-c1ccccc1 (stereo unspecified)
inactive: [1] | [2] | [3] | [4]

COc1cc(/C=C/C(=O)O[C@@H]2O[C@H](CO)[C@@H](O)[C@H](O)[C@H]2O)ccc1O
inactive: [1] | [2] | [3] | [4]

COc1cc(O)c2c(c1Cl)CC(C)OC2=O (stereo unspecified)
inactive: [1] | [2] | [3] | [4]

CC(=O)OC12CC(C)C(O)C1/C=C(/COC1OC(CO)C(O)C(O)C1O)CCC1C(/C=C(\C)C2=O)C1(C)C (stereo unspecified)
inactive: [1] | [2] | [3] | [4]

CC1CCC2(NC1)OC1C(O)C3C4CCC5CC(O[C@@H]6O[C@H](CO)[C@@H](O)[C@H](O)[C@H]6O[C@@H]6O[C@@H](C)[C@H](O)[C@@H](O)[C@H]6O)CCC5(C)C4CCC3(C)C1C2C (stereo partly specified)
inactive: [1] | [2] | [3] | [4]

C[C@]1(O)CC[C@@H]2C(C(=O)O)=CO[C@@H](O[C@@H]3O[C@H](COC(=O)/C=C/c4ccc(O)c(O)c4)[C@@H](O)[C@H](O)[C@H]3O)[C@@H]21
inactive: [1] | [2] | [3] | [4]

C=C(CO)C(=O)O[C@H]1C[C@@]23O[C@@H]2CC/C(=C/[C@H]2OC(=O)C(=C)[C@H]12)CO[C@H]3O
inactive: [1] | [2] | [3] | [4]

O=C(C[C@@H]1C(C(=O)O)=CO[C@@H](O[C@@H]2O[C@H](CO)[C@@H](O)[C@H](O)[C@H]2O)/C1=C\CO)OCCc1ccc(O)c(O)c1
inactive: [1] | [2] | [3] | [4]

COc1cc2c(c(O)c1OC/C=C(\C)CC/C=C(/C)CCC=C(C)C)CN(C(CCC(=O)O)C(=O)O)C2=O (stereo unspecified)
inactive: [1] | [2] | [3] | [4]

COc1c2c(c(C)c3c1C(=O)OC3)OC1(C)CC(O)C34OC(OC)(CC(O)C3(C)C1C2)OC4(C)C (stereo unspecified)
inactive: [1] | [2] | [3] | [4]

C=C(CCO)C(=O)OCC1OCC(OC(=O)C(=C)CCO[C@@H]2O[C@H](COC(=O)C(=C)CCO[C@@H]3O[C@H](CO)[C@@H](O)[C@H](O)[C@H]3O)[C@@H](O)[C@H](O)[C@H]2O)C(O)C1O (stereo partly specified)
inactive: [1] | [2] | [3] | [4]

O=C(O)c1ccncc1Nc1nn(CCN2CCC(F)(F)CC2)c2ccc(F)cc12
inactive: [1] | [2] | [3] | [4]
